Assay in all cases: qHTS profiling for inhibitors of Plasmodium falciparum proliferation (AID 504749); also: nearly all actives have a fitted effect of over 60% in size
Common to all, as to settings: P. falciparum in erythrocytes, SYBR Green DNA, 72 h; series mostly up to 12.8 µM
(In general: In qHTS, concentration-response curves come from the screen itself.)

One test relates to AS120. The gist of the method:
(§1)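 Infected RBCs, 0.3% parasitemia/2.5% Hct final; cpd 72 h, 37 C, 5% CO2; lysis buffer with saponin/triton/SYBR Green I, o/n RT dark; FI 485/535; norm. to artemisinin (0.29 uM) and DMSO.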

Another test concerns CP185. A digest of the protocol: as §1
In another test the test system is CP194. The gist of the method: as §1
A further test relates to CP238. A digest of the protocol:
as §1

The subject of a further test is CP256. A digest of the protocol: as §1
In another test the test system is CP266. A digest of the protocol:
as §1

A further test has as its system CP269. The gist of the method: as §1
The next test concerns CP286. The gist of the method: as §1
A further test relates to CP291. A digest of the protocol: as §1
The subject of another test is CP297. The gist of the method: as §1
The next test concerns CP325. A digest of the protocol:
as §1

A further test relates to DIV30. The gist of the method: as §1
In a further test the test system is ECU. A digest of the protocol: as §1
A further test deals with FAB9. The gist of the method:
as §1

For another test, the system named is N140. A digest of the protocol:
as §1

Another test has as its system PC15. The gist of the method:
as §1

The next test has as its system PC26. The gist of the method: as §1
The test system of a further test is SC27B. The gist of the method:
as §1

The next test relates to TAB109. The gist of the method: as §1
In a further test the test system is TAB165. The gist of the method:
as §1

Results filed as inconclusive are left out. Calls of active or inactive are those of the source. Calls follow the shape of the dose curve; as a rule, active = well fitted inhibition curve with a large enough effect; inconclusive = small, poorly fitted or top-dose-only effect; inactive = flat fitted curve, though single readings scatter.
Potency is read from the fitted curve at half-maximal effect.

Consider `CC1(C)S[C@H]2C(NC(=O)[C@@H](N)c3ccc(O)cc3)C(=O)N2[C@@H]1C(=O)O` (stereo partly drawn), for which the Potency result in the test on AS120, in the test with CP185, in the test on CP194, in the test with CP238, with CP256 and in the test on CP266 was “inactive” each time. Moreover, the Potency result in the test with CP269, with CP286, in the test with CP291, in the test on CP297, with CP325 and in the test with DIV30 was “inactive” each time. Moreover, the Potency entry in the test with ECU, with FAB9, with N140, in the test on PC15, with PC26 and in the test with SC27B was “inactive” throughout. In addition, the Potency entry with TAB109 and with TAB165 was “inactive” in each case.
As for `CC(=O)O[C@@]1(C(C)=O)CCC2C3CC(C)C4=CC(=O)CC[C@@]4(C)C3CC[C@]21C` (stereo partly drawn), the Potency entry with CP194, in the test on CP238, with CP266, in the test with CP269, with CP286 and in the test on CP291 was “inactive” each time. The Potency entry with CP297, with CP325, with DIV30, in the test on FAB9 and in the test on PC26 was “inactive” each time.
With `NC(CCC(=O)N[C@@H](CS)C(=O)NCC(=O)O)C(=O)O` (stereo partly drawn), the Potency was 8.91 µM (active) in the test on CP256; 15.1 µM (active) in the test with CP269; 15.1 µM (active) in the test with CP297; 12 µM (active) in the test on DIV30; 10 µM (active) in the test with ECU; 4.47 µM (active) with N140. Further, the Potency is 5.01 µM (active) in the test with PC15, 12 µM (active) with PC26, 4.47 µM (active) in the test on TAB109 and 3.98 µM (active) in the test with TAB165. Further, in the test with CP266, the Potency result is “inactive”.
Turning to `N[C@@H]1C(O)OC(CO)C(O)C1O` (stereo partly drawn), the Potency entry in the test with AS120, in the test on CP185, with CP194, in the test with CP238, in the test on CP256 and with CP266 was “inactive” in each case. Further, the Potency entry in the test with CP286, in the test with CP291, in the test with CP297, in the test on CP325, in the test with DIV30 and with ECU was “inactive” in each case. The Potency result in the test with FAB9, in the test on N140, in the test with PC15, in the test with PC26, in the test with SC27B and in the test on TAB109 was “inactive” throughout. Besides, the Potency result with TAB165 is “inactive”.
Regarding `CC(=O)OCC(=O)[C@@]12OC3(CCCC3)OC1CC1C3CCC4=CC(=O)C=C[C@@]4(C)[C@]3(F)C(O)C[C@]12C` (stereo partly drawn), the Potency in the test with AS120 and in the test with N140 was 11.2 µM (active) throughout. Further, the Potency entry in the test on CP185, in the test with CP194, with CP256, in the test with CP266, in the test with CP269 and with CP291 was “inactive” throughout. In addition, the Potency entry with CP325, in the test with FAB9 and with PC15 was “inactive” in each case.
Take `CCC(C)C(=O)OC1CC(O)C=C2C=CC(C)C(CCC(O)CC(O)CC(=O)O)C21` (stereo not drawn): the Potency entry with AS120, in the test on CP185, in the test on CP194, with CP238, in the test on CP256 and with CP266 was “inactive” throughout. Further, the Potency entry with CP269, with CP286, in the test with CP291, with CP297, in the test on CP325 and in the test on DIV30 was “inactive” throughout. Besides, the Potency result in the test with ECU, with FAB9, with N140, with PC15, in the test on PC26 and in the test with SC27B was “inactive” throughout. The Potency entry in the test on TAB109 and in the test on TAB165 was “inactive” each time.
Consider `CC(C)Oc1ccc2c(=O)cc(-c3ccccc3)oc2c1`, for which the Potency result with AS120, in the test on CP185, in the test with CP194, with CP238, with CP256 and with CP266 was “inactive” each time. For the same compound, the Potency result in the test with CP269, in the test on CP286, in the test with CP291, with CP325, with DIV30 and in the test on ECU was “inactive” each time. The Potency entry in the test with FAB9, in the test with N140, with PC15, with PC26, with SC27B and with TAB109 was “inactive” in each case. Moreover, the Potency entry with TAB165 was “inactive”.
With `CCC1OC(=O)CC(O)C(C)[C@@H](O[C@@H]2OC(C)[C@H](O[C@@H]3C[C@@](C)(O)C(O)C(C)O3)C(N(C)C)C2O)[C@H](CC=O)CC(C)C(=O)/C=C/C(C)=C/[C@@H]1COC1OC(C)C(O)C(OC)[C@@H]1OC` (stereo partly drawn), the Potency is 1.41 µM (active) in the test on CP256, 1 µM (active) with CP286 and 0.891 µM (active) in the test with TAB109. For the same compound, the Potency entry in the test on ECU, with FAB9 and with PC15 was “inactive” throughout.
As for `C[C@@]12CCC(=O)C=C1C=CC1C2CC[C@]2(C)C1CC[C@@]21CCC(=O)O1` (stereo partly drawn), the Potency entry with AS120, in the test on CP194, with CP238, in the test with CP256, in the test on CP266 and in the test with CP269 was “inactive” each time. The Potency result in the test with CP286, with CP291, in the test with CP297, with CP325, in the test on DIV30 and in the test with ECU was “inactive” each time. In addition, the Potency entry in the test on FAB9, with PC15, in the test on PC26 and in the test with SC27B was “inactive” throughout.
Take `C[C@@]12C=CC(=O)C=C1CCC1C3CC(O)[C@@](O)(C(=O)CO)[C@]3(C)CC(O)[C@]12F` (stereo partly drawn): the Potency result in the test with AS120, in the test on CP185, in the test on CP194, in the test on CP238, in the test with CP256 and in the test with CP266 was “inactive” each time. Further, the Potency result with CP269, in the test on CP286, in the test on CP291, with CP297, in the test on CP325 and in the test with DIV30 was “inactive” throughout. Moreover, the Potency entry in the test on ECU, in the test with FAB9, in the test with N140, with PC15, in the test with PC26 and in the test with SC27B was “inactive” throughout. Further, the Potency entry with TAB109 and in the test with TAB165 was “inactive” each time.
Consider `CCCCCCCCCc1ccc(OCCOCCOCCOCCOCCOCCOCCOCCOCCO)cc1`, for which the Potency result in the test on CP185, in the test on CP238, in the test with CP266, in the test with CP286, in the test with CP291 and in the test with CP325 was “inactive” in each case. In addition, the Potency entry in the test with DIV30, with FAB9, with PC15 and with TAB109 was “inactive” each time. For the same compound, the Potency in the test with TAB165 is 7.08 µM (active).
For `OCC1OC(n2cnc3c(=S)nc[nH]c32)C(O)C1O` (stereo not drawn), the Potency result in the test on AS120, with CP185, in the test on CP194, with CP238, in the test with CP256 and with CP266 was “inactive” throughout. Moreover, the Potency entry with CP269, with CP286, with CP291, in the test on CP297, in the test with CP325 and in the test with DIV30 was “inactive” each time. In addition, the Potency entry in the test on ECU, with FAB9, in the test with N140, in the test with PC15, with PC26 and with SC27B was “inactive” throughout. Further, the Potency entry in the test with TAB109 and in the test on TAB165 was “inactive” each time.
For the compound `CC1C2CCC3C4CC=C5CC(N(C)C)CC[C@@]5(C)C4CC[C@@]32CN1C` (stereo partly drawn), the Potency entry in the test with AS120, in the test with CP185, in the test on CP194, with CP238, in the test with CP256 and in the test with CP266 was “inactive” each time. Moreover, the Potency result with CP269, in the test with CP286, with CP291, in the test on CP297, with CP325 and in the test on DIV30 was “inactive” in each case. Moreover, the Potency result in the test on ECU, with FAB9, in the test with N140, in the test with PC15, in the test on PC26 and in the test on SC27B was “inactive” each time. For the same compound, in the test on TAB165, the Potency entry was “inactive”.

Values taken from PubChem BioAssay (NCATS).
